Experimental findings from PMC7862700, “An all-to-all approach to the identification of sequence-specific readers for epigenetic DNA modifications on cytosine” are described below.

Assay in all cases: DAPPL (digital affinity profiling via proximity ligation, sequencing); 10 mM Tris-HCl pH 7.5, 50 mM NaCl, 1 mM DTT, 4% glycerol, room temperature, 30 min; GST-TFs on glutathione beads, 16-mer random dsDNA library, 0.1% formaldehyde crosslink after washing; high values mean tight binding
One test addresses T1, FEV (Homo sapiens, UniProt Q99581 1-238).
T1 sequence: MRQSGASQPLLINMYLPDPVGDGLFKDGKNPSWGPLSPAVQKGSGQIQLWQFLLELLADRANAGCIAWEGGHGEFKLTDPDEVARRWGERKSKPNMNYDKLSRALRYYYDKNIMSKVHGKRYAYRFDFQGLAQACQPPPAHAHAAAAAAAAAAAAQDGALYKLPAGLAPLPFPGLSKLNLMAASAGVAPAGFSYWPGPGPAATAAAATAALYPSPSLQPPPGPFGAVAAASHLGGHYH
The note with it: protein: recombinant; tags: N-terminal GST; dsDNA, one strand shown. A digest of the protocol:
(§1)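 Pools of DNA-barcoded human transcription factors, expressed in yeast as GST fusions on glutathione beads and combined with a tag-only sample, were incubated with 200 nmole of a 16-mer random double-stranded DNA library. Incubation took 30 min at room temperature in Tris/NaCl/DTT/glycerol buffer and was followed by washing, 0.1% formaldehyde crosslinking, proximity ligation (BsaI/T4 ligase, 1 h, 37 °C), PCR amplification and sequencing on an Illumina NextSeq500. Binding signal is the ratio of a hexamer's read frequency for a factor to its frequency for the tag-only sample.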

A further test addresses ETV5 (Homo sapiens, UniProt P41161 1-510). The note with it: protein: recombinant; tags: N-terminal GST; dsDNA, one strand shown. In outline:
as §1

The next test addresses HSF1 (Homo sapiens, UniProt Q00613 1-529). The conditions noted are these: protein: recombinant; tags: N-terminal GST; chain copies: 3; dsDNA, one strand shown. A digest of the protocol:
as §1

Another test has as its target T2, SPIC (Homo sapiens, UniProt Q8N5J4 1-248).
T2 sequence: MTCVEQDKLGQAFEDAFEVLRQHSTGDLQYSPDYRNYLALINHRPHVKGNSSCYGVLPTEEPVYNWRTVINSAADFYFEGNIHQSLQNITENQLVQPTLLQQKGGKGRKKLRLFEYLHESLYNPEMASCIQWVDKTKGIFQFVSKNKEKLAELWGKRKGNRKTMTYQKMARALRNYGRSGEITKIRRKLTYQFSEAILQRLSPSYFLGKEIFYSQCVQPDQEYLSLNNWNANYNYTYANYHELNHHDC
The conditions noted are these: protein: recombinant; tags: N-terminal GST; dsDNA, one strand shown. A digest of the protocol: as §1

In the next test the target is ELF4 (Homo sapiens, UniProt Q99607 1-663). The note with it: protein: recombinant; tags: N-terminal GST; dsDNA, one strand shown. In outline: as §1
The target of a further test is T3, ELK4 (Homo sapiens, UniProt P28324-2 1-405).
T3 sequence: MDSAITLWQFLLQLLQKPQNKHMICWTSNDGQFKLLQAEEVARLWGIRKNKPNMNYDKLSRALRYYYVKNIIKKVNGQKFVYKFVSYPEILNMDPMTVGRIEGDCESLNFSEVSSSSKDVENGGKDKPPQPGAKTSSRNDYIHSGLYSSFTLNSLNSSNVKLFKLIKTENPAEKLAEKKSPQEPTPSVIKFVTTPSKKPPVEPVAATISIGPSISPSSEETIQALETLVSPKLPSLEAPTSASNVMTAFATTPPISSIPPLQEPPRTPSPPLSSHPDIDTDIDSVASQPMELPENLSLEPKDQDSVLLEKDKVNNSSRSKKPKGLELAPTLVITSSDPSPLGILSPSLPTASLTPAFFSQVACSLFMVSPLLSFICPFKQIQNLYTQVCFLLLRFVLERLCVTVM
The note with it: protein: recombinant; tags: N-terminal GST; dsDNA, one strand shown. In outline:
as §1

In another test the target is T4, ETV2 (Homo sapiens, UniProt O00321 1-342).
T4 sequence: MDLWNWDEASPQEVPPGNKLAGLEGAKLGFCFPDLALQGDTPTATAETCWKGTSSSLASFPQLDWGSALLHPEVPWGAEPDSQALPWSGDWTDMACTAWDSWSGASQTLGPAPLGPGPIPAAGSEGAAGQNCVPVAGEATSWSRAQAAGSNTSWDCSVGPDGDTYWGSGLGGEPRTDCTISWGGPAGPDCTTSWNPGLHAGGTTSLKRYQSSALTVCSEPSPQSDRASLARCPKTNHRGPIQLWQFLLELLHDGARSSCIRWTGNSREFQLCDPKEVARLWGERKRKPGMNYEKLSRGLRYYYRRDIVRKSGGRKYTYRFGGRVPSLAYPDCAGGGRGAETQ
The note with it: protein: recombinant; tags: N-terminal GST; dsDNA, one strand shown. A digest of the protocol:
as §1

The next test addresses T5, ELF3 (Homo sapiens, UniProt P78545 1-371).
T5 sequence: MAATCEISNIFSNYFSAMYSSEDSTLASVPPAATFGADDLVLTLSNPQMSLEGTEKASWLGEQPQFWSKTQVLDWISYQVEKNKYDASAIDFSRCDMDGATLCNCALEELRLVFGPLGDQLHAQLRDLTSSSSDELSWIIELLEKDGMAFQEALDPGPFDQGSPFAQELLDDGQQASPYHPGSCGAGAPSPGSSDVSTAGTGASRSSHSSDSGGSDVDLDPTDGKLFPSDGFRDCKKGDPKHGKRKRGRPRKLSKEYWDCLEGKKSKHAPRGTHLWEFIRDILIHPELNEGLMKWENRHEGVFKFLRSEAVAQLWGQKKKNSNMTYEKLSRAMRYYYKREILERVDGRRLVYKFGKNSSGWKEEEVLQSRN
The conditions noted are these: protein: recombinant; tags: N-terminal GST; dsDNA, one strand shown. A digest of the protocol:
as §1

Another test deals with CRX (Homo sapiens, UniProt O43186 1-299). The note with it: protein: recombinant; tags: N-terminal GST; dsDNA, one strand shown. A digest of the protocol: as §1
The target in another test is ETV1 (Homo sapiens, UniProt P50549 1-477). The conditions noted are these: protein: recombinant; tags: N-terminal GST; dsDNA, one strand shown. A digest of the protocol: as §1
Another test deals with T6, ERF (Homo sapiens, UniProt P50548 1-548).
T6 sequence: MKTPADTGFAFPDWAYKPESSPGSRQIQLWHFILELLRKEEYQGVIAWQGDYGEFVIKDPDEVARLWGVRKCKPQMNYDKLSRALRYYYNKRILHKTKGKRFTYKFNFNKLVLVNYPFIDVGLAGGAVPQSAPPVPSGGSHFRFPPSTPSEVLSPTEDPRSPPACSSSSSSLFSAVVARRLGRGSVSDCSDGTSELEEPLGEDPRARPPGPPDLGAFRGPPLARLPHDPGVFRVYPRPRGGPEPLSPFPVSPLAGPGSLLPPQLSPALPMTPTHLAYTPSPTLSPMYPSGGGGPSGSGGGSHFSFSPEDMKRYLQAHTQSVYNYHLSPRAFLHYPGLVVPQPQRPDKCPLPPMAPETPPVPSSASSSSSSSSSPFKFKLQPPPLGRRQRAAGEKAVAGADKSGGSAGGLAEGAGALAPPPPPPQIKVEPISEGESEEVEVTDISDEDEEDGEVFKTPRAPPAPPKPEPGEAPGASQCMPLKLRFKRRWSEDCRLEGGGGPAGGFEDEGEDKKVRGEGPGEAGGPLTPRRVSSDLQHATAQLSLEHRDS
The note with it: protein: recombinant; tags: N-terminal GST; dsDNA, one strand shown. A digest of the protocol: as §1

The target of a further test is T7, ETV3L (Homo sapiens, UniProt Q6ZN32 1-361).
T7 sequence: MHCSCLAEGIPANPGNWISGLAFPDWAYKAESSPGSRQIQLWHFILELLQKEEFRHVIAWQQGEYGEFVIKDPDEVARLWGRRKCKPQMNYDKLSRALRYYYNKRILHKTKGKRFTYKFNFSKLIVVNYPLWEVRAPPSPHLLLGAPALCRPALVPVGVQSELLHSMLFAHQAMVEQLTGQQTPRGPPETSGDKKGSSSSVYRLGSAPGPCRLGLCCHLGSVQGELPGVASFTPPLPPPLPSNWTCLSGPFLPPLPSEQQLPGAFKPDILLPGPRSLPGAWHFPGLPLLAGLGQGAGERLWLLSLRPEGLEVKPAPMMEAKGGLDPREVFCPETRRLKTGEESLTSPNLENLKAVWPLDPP
The conditions noted are these: protein: recombinant; tags: N-terminal GST; dsDNA, one strand shown. In outline:
as §1

The target in the next test is T8, ETS2 (Homo sapiens, UniProt P15036 1-469).
T8 sequence: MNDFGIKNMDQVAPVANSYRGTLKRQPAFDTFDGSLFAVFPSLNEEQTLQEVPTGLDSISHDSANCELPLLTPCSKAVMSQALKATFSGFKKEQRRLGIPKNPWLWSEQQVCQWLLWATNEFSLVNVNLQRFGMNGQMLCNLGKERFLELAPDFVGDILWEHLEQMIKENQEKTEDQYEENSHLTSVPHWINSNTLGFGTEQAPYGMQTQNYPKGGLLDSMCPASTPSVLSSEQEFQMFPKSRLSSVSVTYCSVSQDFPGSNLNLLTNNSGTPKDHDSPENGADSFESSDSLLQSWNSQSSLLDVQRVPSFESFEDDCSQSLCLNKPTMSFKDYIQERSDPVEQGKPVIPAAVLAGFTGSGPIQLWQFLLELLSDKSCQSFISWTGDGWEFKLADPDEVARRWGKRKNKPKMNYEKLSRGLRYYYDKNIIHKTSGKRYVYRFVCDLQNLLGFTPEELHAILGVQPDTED
The conditions noted are these: protein: recombinant; tags: N-terminal GST; dsDNA, one strand shown. A digest of the protocol:
as §1

The next test concerns the target T9, SPDEF (Homo sapiens, UniProt O95238 1-335).
T9 sequence: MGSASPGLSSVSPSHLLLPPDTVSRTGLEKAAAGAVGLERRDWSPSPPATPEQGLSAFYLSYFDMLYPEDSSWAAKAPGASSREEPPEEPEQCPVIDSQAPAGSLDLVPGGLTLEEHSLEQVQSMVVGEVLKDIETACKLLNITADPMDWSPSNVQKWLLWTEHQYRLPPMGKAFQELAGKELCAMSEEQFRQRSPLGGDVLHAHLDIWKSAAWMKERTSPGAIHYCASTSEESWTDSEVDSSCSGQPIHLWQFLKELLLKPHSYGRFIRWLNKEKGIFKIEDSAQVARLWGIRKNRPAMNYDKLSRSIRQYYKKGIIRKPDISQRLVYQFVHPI
The conditions noted are these: protein: recombinant; tags: N-terminal GST; dsDNA, one strand shown. A digest of the protocol:
as §1

The target in another test is T10, ETV7 (Homo sapiens, UniProt Q9Y603 1-341).
T10 sequence: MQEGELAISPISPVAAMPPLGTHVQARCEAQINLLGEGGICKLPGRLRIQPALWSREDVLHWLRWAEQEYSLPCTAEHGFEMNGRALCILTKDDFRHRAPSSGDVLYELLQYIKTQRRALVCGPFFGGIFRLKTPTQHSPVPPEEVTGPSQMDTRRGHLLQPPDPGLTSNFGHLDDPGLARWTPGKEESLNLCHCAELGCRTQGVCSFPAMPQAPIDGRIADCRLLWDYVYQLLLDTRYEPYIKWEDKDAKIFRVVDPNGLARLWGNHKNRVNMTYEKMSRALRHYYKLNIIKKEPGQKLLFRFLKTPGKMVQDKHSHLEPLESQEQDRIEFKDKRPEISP
The note with it: protein: recombinant; tags: N-terminal GST; dsDNA, one strand shown. In outline: as §1

The target of another test is T11, ELF5 (Homo sapiens, UniProt Q9UKW6-2 1-255).
T11 sequence: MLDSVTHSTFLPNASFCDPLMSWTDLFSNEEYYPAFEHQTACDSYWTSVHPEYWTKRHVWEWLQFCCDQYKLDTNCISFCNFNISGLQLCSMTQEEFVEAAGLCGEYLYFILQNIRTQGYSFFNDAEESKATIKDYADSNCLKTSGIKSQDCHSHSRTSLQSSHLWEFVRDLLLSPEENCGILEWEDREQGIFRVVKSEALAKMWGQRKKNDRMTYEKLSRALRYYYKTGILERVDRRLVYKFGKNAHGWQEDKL
The note with it: protein: recombinant; tags: N-terminal GST; dsDNA, one strand shown. A digest of the protocol: as §1

In another test the target is T12, ETV3 (Homo sapiens, UniProt P41162-2 1-143).
T12 sequence: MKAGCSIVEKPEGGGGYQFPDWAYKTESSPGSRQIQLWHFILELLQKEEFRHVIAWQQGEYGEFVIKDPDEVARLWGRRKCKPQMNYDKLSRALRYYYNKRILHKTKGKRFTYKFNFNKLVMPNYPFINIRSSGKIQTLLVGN
The conditions noted are these: protein: recombinant; tags: N-terminal GST; dsDNA, one strand shown. In outline:
as §1

The target in the next test is ETV6 (Homo sapiens, UniProt P41212 1-452). The note with it: protein: recombinant; tags: N-terminal GST; dsDNA, one strand shown. A digest of the protocol: as §1
Chain of ETV6 (P41212 whole entry): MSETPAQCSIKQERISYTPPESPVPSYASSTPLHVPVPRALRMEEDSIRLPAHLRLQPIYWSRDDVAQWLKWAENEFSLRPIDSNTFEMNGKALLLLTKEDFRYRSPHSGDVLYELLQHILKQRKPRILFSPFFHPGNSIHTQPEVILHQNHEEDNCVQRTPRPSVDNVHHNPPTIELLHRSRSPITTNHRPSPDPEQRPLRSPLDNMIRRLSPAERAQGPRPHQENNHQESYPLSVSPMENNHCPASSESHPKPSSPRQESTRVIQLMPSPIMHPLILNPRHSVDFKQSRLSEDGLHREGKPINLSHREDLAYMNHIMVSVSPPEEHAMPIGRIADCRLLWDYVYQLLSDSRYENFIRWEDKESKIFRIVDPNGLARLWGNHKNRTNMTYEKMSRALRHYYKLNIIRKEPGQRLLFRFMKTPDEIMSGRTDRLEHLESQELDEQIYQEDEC

Chain of HSF1 (Q00613 whole entry): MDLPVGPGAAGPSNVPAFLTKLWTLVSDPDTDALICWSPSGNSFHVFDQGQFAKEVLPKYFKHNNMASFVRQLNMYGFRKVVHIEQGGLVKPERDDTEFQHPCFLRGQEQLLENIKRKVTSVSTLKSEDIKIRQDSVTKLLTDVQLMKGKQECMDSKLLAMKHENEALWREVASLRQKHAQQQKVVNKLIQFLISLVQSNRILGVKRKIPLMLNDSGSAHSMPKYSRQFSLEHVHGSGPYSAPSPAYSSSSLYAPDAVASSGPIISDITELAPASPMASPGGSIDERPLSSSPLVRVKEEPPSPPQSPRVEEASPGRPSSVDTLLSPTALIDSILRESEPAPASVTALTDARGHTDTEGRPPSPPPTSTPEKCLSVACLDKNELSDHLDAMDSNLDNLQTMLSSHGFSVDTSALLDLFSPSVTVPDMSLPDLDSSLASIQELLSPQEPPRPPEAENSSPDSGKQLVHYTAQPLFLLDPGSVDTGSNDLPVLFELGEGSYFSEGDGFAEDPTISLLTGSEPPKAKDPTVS
Chain of ELF4 (Q99607 whole entry): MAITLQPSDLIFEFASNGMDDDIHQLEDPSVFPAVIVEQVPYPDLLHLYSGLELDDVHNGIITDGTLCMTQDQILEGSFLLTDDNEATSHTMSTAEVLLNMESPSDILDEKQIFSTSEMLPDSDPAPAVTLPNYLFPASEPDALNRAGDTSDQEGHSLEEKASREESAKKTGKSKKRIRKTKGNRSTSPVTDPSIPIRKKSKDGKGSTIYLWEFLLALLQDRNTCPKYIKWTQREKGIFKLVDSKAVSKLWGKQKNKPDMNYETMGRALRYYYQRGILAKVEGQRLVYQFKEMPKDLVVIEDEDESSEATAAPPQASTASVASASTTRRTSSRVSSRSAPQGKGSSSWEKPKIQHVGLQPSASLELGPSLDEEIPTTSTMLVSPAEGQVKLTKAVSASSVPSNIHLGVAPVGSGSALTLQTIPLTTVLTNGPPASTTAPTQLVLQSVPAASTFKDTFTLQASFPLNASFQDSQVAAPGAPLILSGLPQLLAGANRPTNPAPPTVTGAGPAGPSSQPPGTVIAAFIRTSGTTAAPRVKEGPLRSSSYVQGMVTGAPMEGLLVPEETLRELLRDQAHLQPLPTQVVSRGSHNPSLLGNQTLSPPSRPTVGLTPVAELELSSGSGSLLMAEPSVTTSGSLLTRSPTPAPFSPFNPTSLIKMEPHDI
Chain of ETV1 (P50549 whole entry): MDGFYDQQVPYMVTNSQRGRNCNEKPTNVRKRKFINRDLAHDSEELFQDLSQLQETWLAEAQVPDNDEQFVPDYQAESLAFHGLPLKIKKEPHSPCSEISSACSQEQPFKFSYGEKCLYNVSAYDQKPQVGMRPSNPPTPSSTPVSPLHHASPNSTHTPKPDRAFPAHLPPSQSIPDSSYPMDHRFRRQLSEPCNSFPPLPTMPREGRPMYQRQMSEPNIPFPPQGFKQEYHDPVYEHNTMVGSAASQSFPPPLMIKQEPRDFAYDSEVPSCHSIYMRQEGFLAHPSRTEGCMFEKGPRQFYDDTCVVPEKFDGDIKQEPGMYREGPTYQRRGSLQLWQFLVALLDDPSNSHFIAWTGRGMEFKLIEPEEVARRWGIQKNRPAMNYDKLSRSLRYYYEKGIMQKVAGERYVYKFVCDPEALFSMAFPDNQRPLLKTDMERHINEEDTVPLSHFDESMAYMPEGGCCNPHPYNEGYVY
Chain of CRX (O43186 whole entry): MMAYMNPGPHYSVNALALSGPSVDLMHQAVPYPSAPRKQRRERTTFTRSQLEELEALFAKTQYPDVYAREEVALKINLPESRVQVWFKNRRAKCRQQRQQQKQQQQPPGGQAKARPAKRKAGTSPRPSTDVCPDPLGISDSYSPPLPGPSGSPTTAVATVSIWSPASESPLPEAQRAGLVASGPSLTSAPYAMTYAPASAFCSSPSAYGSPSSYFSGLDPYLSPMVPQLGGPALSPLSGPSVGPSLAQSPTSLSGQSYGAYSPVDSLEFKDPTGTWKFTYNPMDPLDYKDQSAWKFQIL
Chain of ETV5 (P41161 whole entry): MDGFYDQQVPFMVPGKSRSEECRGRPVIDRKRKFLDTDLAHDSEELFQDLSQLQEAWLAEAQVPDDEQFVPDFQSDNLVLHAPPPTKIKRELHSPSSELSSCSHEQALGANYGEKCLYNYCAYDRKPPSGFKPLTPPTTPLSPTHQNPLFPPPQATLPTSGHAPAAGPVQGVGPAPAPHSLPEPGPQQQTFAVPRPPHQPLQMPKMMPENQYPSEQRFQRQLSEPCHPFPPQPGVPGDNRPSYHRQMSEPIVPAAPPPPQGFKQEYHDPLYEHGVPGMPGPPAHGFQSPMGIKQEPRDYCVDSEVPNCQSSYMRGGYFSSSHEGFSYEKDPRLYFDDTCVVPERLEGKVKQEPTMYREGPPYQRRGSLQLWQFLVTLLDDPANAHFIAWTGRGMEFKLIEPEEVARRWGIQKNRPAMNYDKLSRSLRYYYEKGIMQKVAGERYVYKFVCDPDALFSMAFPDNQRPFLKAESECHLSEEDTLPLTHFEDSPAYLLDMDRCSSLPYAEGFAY

TCTATC: the binding signal with FEV was 1.16 fold enrichment (6-mer frequency, TF over GST control); with ETV5 it was 1.19 fold enrichment (6-mer frequency, TF over GST control); with HSF1, 1.43 fold enrichment (6-mer frequency, TF over GST control); with SPIC, 1.23 fold enrichment (6-mer frequency, TF over GST control); with ELF4, 1.25 fold enrichment (6-mer frequency, TF over GST control); with ELK4 it was 1.24 fold enrichment (6-mer frequency, TF over GST control). Besides, the binding signal with ETV2 is 1.27 fold enrichment (6-mer frequency, TF over GST control); in the test with ELF3, 1.29 fold enrichment (6-mer frequency, TF over GST control); in the test with CRX, 1.32 fold enrichment (6-mer frequency, TF over GST control); with ETV1, 1.16 fold enrichment (6-mer frequency, TF over GST control); with ERF, 1.37 fold enrichment (6-mer frequency, TF over GST control); with ETV3L, 1.27 fold enrichment (6-mer frequency, TF over GST control). Also, the binding signal with ETS2 was 1.16 fold enrichment (6-mer frequency, TF over GST control); in the test with SPDEF, 1.27 fold enrichment (6-mer frequency, TF over GST control); in the test with ETV7 it was 1.27 fold enrichment (6-mer frequency, TF over GST control); with ELF5, 1.24 fold enrichment (6-mer frequency, TF over GST control); in the test with ETV3 it was 1.2 fold enrichment (6-mer frequency, TF over GST control); with ETV6, 1.32 fold enrichment (6-mer frequency, TF over GST control).
